Source: the OligoGym collection

biological target: CMIP; experiment: pooled miR-30 sensor sort-seq; sequence = guide strand; settings: shRNA
Further: reference of the scale not given here.

| Sequence | sensor-assay potency score (higher = more potent) |
| --- | --- |
| TCGATGACCACCATGGACCGGG | -0.357 |
| TTCGAGGTGAGGATCTTGCTGA | 0.014 |
| TTTTTGGTCTTGTAACAGGAGC | -1.29 |
| TTCTCTGAGAGCAGTTTCGAGA | -0.721 |
| TTGGGTGTCGTTGTTGTCGATG | -0.39 |
| TTTTTTGGTCTTGTAACAGGAG | -0.0686 |
| TTGTATTCCAGCATCAAGCACA | -0.524 |
| TTGGAGGGCAGTGTTAGCCTGG | -0.584 |
| TCTTTCAAGACAACTTCCCAGC | -0.735 |

biological target: CMPK1; experiment: as above; settings: shRNA

| Sequence | sensor-assay potency score (higher = more potent) |
| --- | --- |
| TCAACTGGTACAATCTTTCCTT | 0.503 |
| TTTACCAAACACATTGTGCAAG | -0.707 |
| TTAATAAACACTAAAATGCTCC | -0.407 |
| TTAAGTTTTCTCATCTTTCTAC | 0.568 |
| TATCTCAACTGGTACAATCTTT | -0.621 |
| ATAAACACTAAAATGCTCCTAA | 0.491 |
| TACAACTTTGTACAAGTTGTAG | -1.32 |
| TACATCTGCCTTCCCATCCATG | -0.919 |
| TTGTTTACCAAACACATTGTGC | -0.615 |
| TATTCTTCTGAGCATTGGCAGC | -1.31 |
| TTAGAAGCATCTATTTTCTTGA | 0.0499 |
